The target of this assay is T1, TALE1-NH (CACNA1C site 1 activator) (Xanthomonas (engineered), UniProt P14727 SEQ:1-983).
T1 chain: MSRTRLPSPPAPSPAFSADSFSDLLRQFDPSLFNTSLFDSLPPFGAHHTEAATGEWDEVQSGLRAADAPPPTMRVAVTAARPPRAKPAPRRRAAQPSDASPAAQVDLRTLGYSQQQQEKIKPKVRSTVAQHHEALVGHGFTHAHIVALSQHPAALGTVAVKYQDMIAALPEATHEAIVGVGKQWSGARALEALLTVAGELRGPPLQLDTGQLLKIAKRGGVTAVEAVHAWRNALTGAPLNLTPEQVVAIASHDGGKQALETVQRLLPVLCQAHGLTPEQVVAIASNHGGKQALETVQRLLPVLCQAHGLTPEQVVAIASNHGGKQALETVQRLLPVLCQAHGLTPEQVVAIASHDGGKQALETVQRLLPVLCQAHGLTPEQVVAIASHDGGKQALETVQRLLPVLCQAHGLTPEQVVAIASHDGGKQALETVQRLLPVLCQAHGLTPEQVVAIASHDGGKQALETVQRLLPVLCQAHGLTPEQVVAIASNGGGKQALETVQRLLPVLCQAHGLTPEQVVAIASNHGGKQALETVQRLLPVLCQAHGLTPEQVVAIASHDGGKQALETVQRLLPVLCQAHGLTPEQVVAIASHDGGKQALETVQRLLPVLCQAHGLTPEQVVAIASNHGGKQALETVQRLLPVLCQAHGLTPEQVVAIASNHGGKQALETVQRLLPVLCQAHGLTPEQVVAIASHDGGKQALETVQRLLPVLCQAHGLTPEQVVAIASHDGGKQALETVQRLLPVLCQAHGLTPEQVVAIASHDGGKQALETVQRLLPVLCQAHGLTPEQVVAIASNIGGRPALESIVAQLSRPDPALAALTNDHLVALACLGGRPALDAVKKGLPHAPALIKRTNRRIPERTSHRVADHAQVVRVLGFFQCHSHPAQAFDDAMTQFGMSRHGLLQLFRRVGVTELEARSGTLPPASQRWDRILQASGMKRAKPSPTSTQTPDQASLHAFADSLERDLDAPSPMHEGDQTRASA
The assay can be described thus: cell_activity; luciferase reporter. The note with it: tags: VP64, 2A-GFP; dsDNA, one strand shown. The protocol: TALEs using NN, NK, NH, and HN as the G-targeting RVD were synthesized to target two distinct 18 bp target sites in the human CACNA1C locus. Changes in mRNA are measured using qRT-PCR as described previously. VP64, VP64 transcription activation domain. All results are collected from three independent experiments in HEK 293FT cells. Error bars indicate s.e.m.; n=3. FIG. 19(b) discloses SEQ ID NOS 63 and 62, respectively, in order of appearance.
To determine whether NH and HN are suitable replacements for NN as the G-specific RVD, specificity and activity strength of NN, NK, NH, and HN were directly compared. Two 18 bp targets within the CACNA1C locus in the human genome were chosen and four TALEs for each target were constructed, using NN, NK, NH, or HN as the G-targeting RVD (FIG. 19a). […] For each CACNA1C target site, four luciferase reporters were constructed: wild type genomic target, and wild type target with 2, 4, or all guanines mutated into adenines (FIG. 19a, G-to-A reporters), and compared the activity of each TALE using these reporters (FIG. 19a). […] Thus, focus was placed on the RVDs NN, NK, and NH in subsequent experiments to assess their usefulness in modulating transcription at endogenous human genome targets.
For orientation: A reporter such as luciferase makes a cellular process visible.
With TCAACCCCTGCCGGCCCA, the binding signal was 71.4 % reduction vs wild-type site.

With TCAACCCCTACCAACCCA, the binding signal is < 10 % of wild-type site activation.

The record behind these values is patent publication US20140271602, “NUCLEOTIDE-SPECIFIC RECOGNITION SEQUENCES FOR DESIGNER TAL EFFECTORS” (THE BROAD INSTITUTE INC., published 2014).
